Measurements from PubChem BioAssay (Tox21).
Records with an inconclusive call do not appear. Activity calls are given as the source filed them. Unless noted, the call rests on the fitted dose curve; in most records, active means well fitted curve in the direction sought with a large enough effect in the repeat runs; inconclusive means weak or mixed curves; inactive means no such curve, though single readings can be large; an effect the other way counts as inactive or inconclusive.

Assays:
[1] = A CellTox Green Cytotoxicity Assay to monitor cytotoxicity in HEK293 cells - 32 hour (AID 1224881); further: nearly all actives have a fitted effect of over 40% in size
In short: (§1)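 Tox21 screen in HEK293: membrane-impermeant cyanine dye fluoresces on binding dead-cell DNA; compound pinned 5 h post-seeding, plates held at 37 C, signal read repeatedly through 40 h.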

[2] = A CellTox Green Cytotoxicity Assay to monitor cytotoxicity in HepG2 cells - 0 hour (AID 1224882); further: nearly all actives have a fitted effect of over 35% in size
In short: (§2)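 Measurements at 0, 8, 16, 24, 32 and 40 h of treatment captured CellTox Green fluorescence in HepG2 cells that had been co-plated with reagent and preincubated 5 h at 37 C/5% CO2.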

[3] = A CellTox Green Cytotoxicity Assay to monitor cytotoxicity in HepG2 cells - 32 hour (AID 1224883); further: nearly all actives have a fitted effect of over 50% in size
In short: as §2

[4] = A CellTox Green Cytotoxicity Assay to monitor cytotoxicity in HEK293 cells - 8 hour (AID 1224884); further: nearly all actives have a fitted effect of over 35% in size
In short: as §1

[5] = qHTS RealTime-Glo MT Cell Viability Assay in HepG2 cells - 16 hour (AID 1224885); further: nearly all actives have a fitted effect of over 50% in size
In short: (§3)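 Cells + NanoLuc/prosubstrate dispensed (600 cells/well) → 5 h at 37 C/5% CO2 → compounds in DMSO transferred → 40 h incubation at 37 C, luminescence read at 0, 8, 16, 24, 32, 40 h.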

[6] = qHTS RealTime-Glo MT Cell Viability Assay in HEK293 cells - 24 hour (AID 1224886); further: top concentration of the series differs between compounds; nearly all actives have a fitted effect of over 50% in size
In short: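 Tox21 10K qHTS, HEK293, 600 cells/well, RealTime-Glo reagent co-dispensed with cells; 5 h preincubation, compound by pintool, 37 C, luminescence at 0–40 h.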

[7] = qHTS RealTime-Glo MT Cell Viability Assay in HEK293 cells - 8 hour (AID 1224887); further: top concentration of the series differs between compounds; nearly all actives have a fitted effect of over 50% in size
In short: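 HEK293 + NanoLuc + prosubstrate, 600 cells/well; 5 h, 37 C/5% CO2; compound 23 nL in DMSO by pintool; 37 C; luminescence read at 0, 8, 16, 24, 32 and 40 h time points.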

[8] = A CellTox Green Cytotoxicity Assay to monitor cytotoxicity in HEK293 cells - 16 hour (AID 1224888); further: nearly all actives have a fitted effect of over 35% in size
In short: as §1

[9] = qHTS RealTime-Glo MT Cell Viability Assay in HepG2 cells - 0 hour (AID 1224889); further: nearly all actives have a fitted effect of over 50% in size
In short: as §3

[10] = A CellTox Green Cytotoxicity Assay to monitor cytotoxicity in HepG2 cells - 8 hour (AID 1224890); further: nearly all actives have a fitted effect of over 45% in size
In short: as §2

[11] = qHTS assay to identify small molecule antagonists of the estrogen receptor alpha (ER-alpha) signaling pathway using the BG1 cell line in the presence of 0.1 nM 17-beta-estradiol - cell viability counter screen (AID 1259241); further: nearly all actives have a fitted effect of over 40% in size
In short: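 VM7Luc4E2 cells (endogenous full-length ER-alpha, 4xERE-luciferase), cultured 5 days in charcoal-stripped serum, exposed to compounds with 0.1 nM 17beta-estradiol (final) for 22 hr at 37C. Viability read in same wells as live-cell protease fluorescence after 30 min.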

[12] = qHTS assay to identify small molecule antagonists of the androgen receptor (AR) signaling pathway using the MDA cell line in the presence of 0.5 nM R1881 - cell viability counter screen (AID 1259242); further: nearly all actives have a fitted effect of over 45% in size
In short: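 Concentration-response screen of compounds for toxicity in MDA-kb2 reporter cells: 16 hr at 37C with 0.5 nM R1881, endpoint live-cell protease fluorescence measured in the reporter wells.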

[13] = qHTS assay to identify small molecule HDAC inhibitors (AID 1259364);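 further: wild-type HCT-116 cells with endogenous class I/II HDAC activity; top concentration of the series differs between compounds; nearly all actives have a fitted effect of over 45% in size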
In short: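 Screening used wild-type human colon HCT-116 cells incubated overnight, dosed with compounds for 2 hours, and assayed with a homogeneous luminogenic HDAC I/II reagent for 30 minutes at room temperature.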

[14] = qHTS assay to identify small molecule HDAC inhibitors - cell viability counter screen (AID 1259365)
In short: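 Wild-type HCT-116 cells, 1,500/well, cultured overnight, then compound-treated 2 h at 37 C. Viability measured as ATP luminescence with CellTiter-Glo after 30 min at room temperature.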

[15] = qHTS assay to identify small molecule agonists of the sonic hedgehog signaling (Shh) pathway - cell viability counter screen (AID 1259366); further: nearly all actives have a fitted effect of over 50% in size
In short: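 NIH/3T3-derived Gli1-Luc reporter cells, 2,000 per well, received compound after 4 h and were treated about 23 h at 37C. Viability measured in the same wells by CellTiter-Fluor fluorescence after 1 h.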

[16] = qHTS assay to identify small molecule antagonists of the sonic hedgehog signaling (Shh) pathway - cell viability counter screen (AID 1259367); further: nearly all actives have a fitted effect of over 55% in size; further: potency means the concentration at half of the fitted maximal effect
In short: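 Cytotoxicity was assessed in parallel with Shh reporter activity by measuring live-cell protease fluorescence (CellTiter-Fluor) in NIH/3T3 cells stably carrying Gli1-Luc, treated with compound under conditioned medium stimulation for 23 hr plus 1 hr reagent incubation.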

[17] = qHTS assay to identify small molecule agonists of the sonic hedgehog signaling (Shh) pathway (AID 1259368; calls by dose curve;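 further: NIH/3T3-derived 3T3Gli1-Luc cells carrying a stable Gli1-driven firefly luciferase reporter; series mostly up to about 92 µM; nearly all actives have a fitted effect of over 15% in size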)
In short: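 Hedgehog pathway agonism scored by increased firefly luciferase luminescence in 3T3Gli1-Luc cells treated 24 hr at 37 C; detection used a 30 min room-temperature reagent incubation.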

[18] = target: Estrogen receptor (Homo sapiens) (UniProt P03372); assay: qHTS assay to identify small molecule antagonists of the estrogen receptor alpha (ER-alpha) signaling pathway using the BG1 cell line in the presence of 0.1 nM 17-beta-estradiol (AID 1259244); further: nearly all actives have a fitted effect of over 50% in size
In short: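 Compounds were tested against 0.1 nM (final) 17beta-estradiol in VM7Luc4E2 cells, which express full-length ER-alpha and an ERE-luciferase reporter; luminescence was recorded following 22 h exposure.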

[19] = qHTS assay to identify small molecule phospholipidosis (PLD) inducers (AID 1259344; active means well fitted curve in the direction sought with a large enough effect; an effect the other way counts as inactive or inconclusive)
In short: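 Cells (HepG2, 900 per well) attach for 4 h, receive LipidTOX Red and compound together, incubate 24 h at 37 C, are fixed 30 min with paraformaldehyde/Hoechst, then imaged at one site per well.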

[20] = target: Androgen receptor (Homo sapiens) (UniProt P10275); assay: qHTS assay to identify small molecule antagonists of the androgen receptor (AR) signaling pathway using the MDA cell line in the presence of 0.5 nM R1881 (AID 1259243); further: nearly all actives have a fitted effect of over 50% in size
In short: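 With R1881 held at 0.5 nM (final), compound effects on MMTV-luciferase expression in MDA-kb2 cells were scored by luminescence after a 16 hr, 37C incubation.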

Measured: Potency

Estrogen receptor (Homo sapiens), sequence (P03372 whole entry, looked up): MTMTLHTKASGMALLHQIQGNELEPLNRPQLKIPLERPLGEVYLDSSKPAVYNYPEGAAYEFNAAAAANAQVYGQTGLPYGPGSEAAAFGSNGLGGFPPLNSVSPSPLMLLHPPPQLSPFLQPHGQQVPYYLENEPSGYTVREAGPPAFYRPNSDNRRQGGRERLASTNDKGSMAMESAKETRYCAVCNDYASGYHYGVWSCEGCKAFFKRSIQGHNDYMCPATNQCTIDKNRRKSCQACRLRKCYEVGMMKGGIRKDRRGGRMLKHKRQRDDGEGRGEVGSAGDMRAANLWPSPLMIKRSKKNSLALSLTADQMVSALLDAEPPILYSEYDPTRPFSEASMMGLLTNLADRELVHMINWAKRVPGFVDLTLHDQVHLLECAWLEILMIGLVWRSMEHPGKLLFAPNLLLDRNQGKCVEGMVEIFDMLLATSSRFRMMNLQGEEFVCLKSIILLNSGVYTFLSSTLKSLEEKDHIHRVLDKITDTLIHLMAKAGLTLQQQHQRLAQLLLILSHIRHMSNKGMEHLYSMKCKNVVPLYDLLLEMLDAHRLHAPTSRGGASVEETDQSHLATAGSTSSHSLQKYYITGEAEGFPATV
Androgen receptor (Homo sapiens), sequence (P10275 whole entry, looked up): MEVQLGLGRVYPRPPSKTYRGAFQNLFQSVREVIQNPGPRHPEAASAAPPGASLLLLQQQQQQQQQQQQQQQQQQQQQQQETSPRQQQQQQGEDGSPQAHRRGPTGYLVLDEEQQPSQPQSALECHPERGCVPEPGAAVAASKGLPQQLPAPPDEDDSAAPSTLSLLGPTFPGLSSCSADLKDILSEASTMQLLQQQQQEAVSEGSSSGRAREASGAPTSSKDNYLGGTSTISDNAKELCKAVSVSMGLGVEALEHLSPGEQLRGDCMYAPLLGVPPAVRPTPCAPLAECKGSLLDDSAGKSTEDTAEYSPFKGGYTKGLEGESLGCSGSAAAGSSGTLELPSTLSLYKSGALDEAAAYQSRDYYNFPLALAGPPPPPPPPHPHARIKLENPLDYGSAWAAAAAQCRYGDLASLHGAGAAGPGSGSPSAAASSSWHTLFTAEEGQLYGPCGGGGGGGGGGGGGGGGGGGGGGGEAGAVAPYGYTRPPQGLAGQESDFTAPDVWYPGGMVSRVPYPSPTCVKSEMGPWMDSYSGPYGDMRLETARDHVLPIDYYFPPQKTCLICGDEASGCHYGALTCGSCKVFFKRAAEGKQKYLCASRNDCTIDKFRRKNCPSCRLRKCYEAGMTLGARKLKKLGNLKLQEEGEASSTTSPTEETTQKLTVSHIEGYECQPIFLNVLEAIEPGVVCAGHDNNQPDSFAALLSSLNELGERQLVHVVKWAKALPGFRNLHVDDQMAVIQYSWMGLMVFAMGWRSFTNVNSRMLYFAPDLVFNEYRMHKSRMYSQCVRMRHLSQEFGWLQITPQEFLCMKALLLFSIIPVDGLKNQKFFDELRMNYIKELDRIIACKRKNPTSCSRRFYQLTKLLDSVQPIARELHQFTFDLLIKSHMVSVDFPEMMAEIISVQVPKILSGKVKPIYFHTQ

CN=C=O
not listed: [18] | [19] | [20]
inactive: all other assays above

COc1c2c(cc3c1OCO3)CCN(C)C2
not listed: [11] | [20]
inactive: all other assays above

ClC1=C(Cl)[C@]2(Cl)[C@@H]3[C@H]4C[C@H]([C@@H]5O[C@H]45)[C@@H]3[C@@]1(Cl)C2(Cl)Cl
active: [16] 68.5 µM
not listed: [11] | [15] | [20]
inactive: all other assays above

CCOC(=O)Cc1ccccc1
not listed: [11] | [19]
inactive: all other assays above

Cc1cc2c3c(c1)C(c1ccccc1)=N[C@@H](NC(=O)c1ccncc1)C(=O)N3CC2
not listed: [9] | [15] | [19] | [20]
inactive: all other assays above

CCCCCON=O
not listed: [11] | [18] | [19] | [20]
inactive: all other assays above

O=[N+]([O-])c1cccc2cccc([N+](=O)[O-])c12
not listed: [15] | [18] | [19] | [20]
inactive: all other assays above

CCN(CC)CCN1C(=O)CN=C(c2ccccc2F)c2cc(Cl)ccc21
not listed: [11] | [15] | [17] | [19] | [20]
inactive: all other assays above

Nc1nc(N)nc(Cl)n1
not listed: [11] | [17] | [19] | [20]
inactive: all other assays above

CC(=O)[O-].CC(=O)[O-].CC(=O)[O-].[Cr+3]
not listed: [16] | [18] | [19] | [20]
inactive: all other assays above

COCCC#N
not listed: [18] | [19] | [20]
inactive: all other assays above

[Cl-].[Cl-].[Cl-].[Yb+3]
not listed: [11] | [15] | [16] | [18] | [19] | [20]
inactive: all other assays above

CNN
not listed: [18] | [19] | [20]
inactive: all other assays above

COP(=O)(OC)Oc1ccc([N+](=O)[O-])cc1
not listed: [11] | [15] | [19] | [20]
inactive: all other assays above
